Experimental data: PubChem BioAssay (EPA / NIEHS)
Inconclusive results are not listed. Active and inactive are the calls of the source. Rule for the calls, unless noted: active = hit-call score of the fitted dose curve at least 0.9, where 1 is the maximum; inactive = score below 0.9.

Assays:
[1] = read-out: Monocyte Chemoattractant Protein-1 (MCP1), CCL2 (gene 6347); assay: BSK_LPS_MCP1: BioMAP Diversity Plus: LPS Assay for Monocyte Chemoattractant Protein-1 (MCP1) Biomarker Activity (AID 2283081); conditions: primary human HUVEC with PBMC; actives raise or lower the signal;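 for AC50: secreted MCP-1 protein quantified by ELISA in culture supernatant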
Outline: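 Human umbilical vein endothelial cells co-cultured with PBMC, LPS-stimulated; secreted MCP-1 measured by ELISA 24 h after compound addition. Bidirectional curve fitting against DMSO baseline; SRB total-protein staining in parallel cultures for cytotoxicity.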

[2] = BSK_LPS_PGE2: BioMAP Diversity Plus: LPS Assay for Prostaglandin E2 (PGE2) Biomarker Activity (AID 2283082); conditions: primary human HUVEC with PBMC; actives raise or lower the signal;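 for AC50: secreted prostaglandin E2 measured by ELISA in LPS-stimulated co-culture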
Outline: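 Endpoint derived from bidirectional curve fitting versus DMSO of ELISA-measured PGE2 in LPS-stimulated human primary vascular co-culture (HUVEC with PBMC) harvested at 24 h.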

[3] = read-out: Macrophage colony-stimulating factor (MCSF), CSF1 (gene 1435); assay: BSK_LPS_MCSF: BioMAP Diversity Plus: LPS Assay for Macrophage colony-stimulating factor (MCSF) Biomarker Activity (AID 2283083); conditions: primary human HUVEC with PBMC; actives raise or lower the signal
Outline: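 HUVEC–PBMC co-culture, M-CSF measured by ELISA 24 h after chemical dosing. Fitted in both directions relative to DMSO as negative control; overt cytotoxicity assessed by SRB total-protein staining in parallel cultures.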

[4] = read-out: Tissue Factor, F3 (gene 2152); assay: BSK_LPS_TissueFactor: BioMAP Diversity Plus: LPS Assay for Tissue Factor Biomarker Activity (AID 2283084); conditions: primary human HUVEC with PBMC; actives raise or lower the signal
Outline: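 Human umbilical vein endothelial cells co-cultured with PBMC were dosed with compound. Cell-surface CD142 was measured by ELISA 24 h later. Activity was fitted bidirectionally against DMSO, with SRB total-protein staining in parallel cultures for cytotoxicity.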

[5] = read-out: Vascular cell adhesion molecule 1 (VCAM1), VCAM1 (gene 7412); assay: BSK_LPS_VCAM1: BioMAP Diversity Plus: LPS Assay for Vascular cell adhesion molecule 1 (VCAM1) Biomarker Activity (AID 2283086); conditions: primary human HUVEC with PBMC; actives raise or lower the signal
Outline: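 Primary human vascular co-culture (umbilical vein endothelium plus PBMC) stimulated with LPS received chemical; 24 h later VCAM-1 was read by ELISA. Overt cytotoxicity was assessed by sulforhodamine B staining of parallel cultures at the same time point.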

[6] = read-out: CD38, CD38 (gene 952); assay: BSK_SAg_CD38: BioMAP Diversity Plus: SAg Assay for CD38 Biomarker Activity (AID 2283087); conditions: primary human HUVEC with PBMC; actives raise or lower the signal
Outline: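 Fluorescence ELISA of cell-surface CD38 served as the read-out, with either increase or decrease fitted against DMSO controls. Cells were a human umbilical vein endothelium plus PBMC co-culture under SEB/TSST-1 stimulation, measured 24 h after dosing.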

[7] = read-out: CD40, CD40 (gene 958); assay: BSK_SAg_CD40: BioMAP Diversity Plus: SAg Assay for CD40 Biomarker Activity (AID 2283088); conditions: primary human HUVEC with PBMC; actives raise or lower the signal
Outline: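 HUVEC plus PBMC co-culture, superantigen-activated, with CD40 read by ELISA 24 h after dosing. Curves fitted in both directions against DMSO. Overt cytotoxicity checked by parallel SRB total-protein staining.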

[8] = read-out: CD69, CD69 (gene 969); assay: BSK_SAg_CD69: BioMAP Diversity Plus: SAg Assay for CD69 Biomarker Activity (AID 2283089); conditions: primary human HUVEC with PBMC; actives raise or lower the signal;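 for AC50: cell surface CD69 protein quantified by ELISA with fluorescence detection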
Outline: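 Values derive from bidirectional fitting relative to DMSO vehicle. Cells: umbilical vein endothelium plus peripheral blood mononuclear cells, treated 24 h before fluorescent ELISA for CD69.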

[9] = read-out: Monocyte Chemoattractant Protein-1 (MCP1), CCL2 (gene 6347); assay: BSK_SAg_MCP1: BioMAP Diversity Plus: SAg Assay for Monocyte Chemoattractant Protein-1 (MCP1) Biomarker Activity (AID 2283090); conditions: primary human HUVEC with PBMC; actives raise or lower the signal
Outline: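 MCP-1 levels in the endothelial–PBMC SAg co-culture were quantified by ELISA at 24 h post-dosing; both increases and decreases versus DMSO scored. Cytotoxicity monitored by SRB total protein in parallel cultures.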

[10] = read-out: E-selectin (Homo sapiens) (UniProt P16581); assay: BSK_SAg_Eselectin: BioMAP Diversity Plus: SAg Assay for Eselectin Biomarker Activity (AID 2283091); conditions: primary human HUVEC with PBMC; actives raise or lower the signal
Outline: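 Human umbilical vein endothelial cells co-cultured with peripheral blood mononuclear cells, SAg system. E-selectin is measured by ELISA 24 h after dosing and fitted bidirectionally against DMSO. Cytotoxicity is checked by SRB staining of parallel cultures.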

[11] = BSK_SAg_PBMCCytotoxicity: PBMC Cytotoxicity Assessment in the BioMAP Diversity Plus: SAg Assay (AID 2283093); conditions: primary human HUVEC with PBMC;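 note: PBMC viability measured as Alamar Blue reduction fluorescence at 546/580 nm; fitted both ways against DMSO so a hit may be loss or gain of signal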
Outline: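 HUVEC/PBMC co-culture; PBMC exposed to chemical 1 h before SEB and TSST-1 activation (20 ng/mL each), incubated 90 h, then Alamar Blue 6 h, fluorescence 546/580 nm. Bidirectional fit versus DMSO baseline.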

[12] = read-out: Interleukin-8 (IL8), CXCL8 (gene 3576); assay: BSK_SAg_IL8: BioMAP Diversity Plus: SAg Assay for Interleukin-8 (IL8) Biomarker Activity (AID 2283094); conditions: primary human HUVEC with PBMC; actives raise or lower the signal
Outline: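 In this co-culture of human umbilical vein endothelium with peripheral blood mononuclear cells, IL-8 is assayed by ELISA at 24 h. DMSO serves as baseline for bidirectional curve fitting.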

[13] = BSK_SAg_Proliferation: Cell Proliferation Assessment in the BioMAP Diversity Plus: SAg Assay (AID 2283095); conditions: primary human HUVEC with PBMC;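 note: relative cell number as total protein by SRB absorbance in sub-confluent culture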
Outline: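 Readout is SRB-stained protein (560 nm) in a primary human HUVEC and PBMC co-culture; sub-confluent cultures are read at 96 h. Activity is fitted bidirectionally using DMSO as baseline.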

[14] = BSK_SAg_SRB: Viability Assessment in the BioMAP Diversity Plus: SAg Assay (AID 2283096); conditions: primary human HUVEC with PBMC;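 note: cells read one day after compound addition; hits may be either gain or loss of signal compared with DMSO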
Outline: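 Human umbilical vein endothelial cells co-cultured with PBMC, read 24 h after compound dosing. Total protein measured by sulforhodamine B staining (0.1% SRB after 10% TCA fixation, absorbance 560 nm); bidirectional fit versus DMSO baseline.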

[15] = read-out: Tumor necrosis factor (Homo sapiens) (UniProt P01375); assay: BSK_LPS_TNFa: BioMAP Diversity Plus: LPS Assay for Tumour Necrosis Factor alpha (TNFa) Biomarker Activity (AID 2283085); conditions: primary human HUVEC with PBMC; actives raise or lower the signal
Outline: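 Primary human vascular co-culture of HUVEC and PBMC; TNFa ELISA 24 h after treatment, analysed as increase or decrease relative to DMSO control.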

[16] = target: human CYP2A6, CYP2A6 (gene 1548) (UniProt P11509); assay: NVS_ADME_hCYP2A6: NovaScreen (NVS) CYP450-related Enzyme Activity (ADME) Assay for human CYP2A6 (AID 2283099; active = hit-call score of the fitted dose curve at least 0.9, where 1 is the maximum)
Chain of human CYP2A6, CYP2A6 (gene 1548) (P11509 whole entry, looked up): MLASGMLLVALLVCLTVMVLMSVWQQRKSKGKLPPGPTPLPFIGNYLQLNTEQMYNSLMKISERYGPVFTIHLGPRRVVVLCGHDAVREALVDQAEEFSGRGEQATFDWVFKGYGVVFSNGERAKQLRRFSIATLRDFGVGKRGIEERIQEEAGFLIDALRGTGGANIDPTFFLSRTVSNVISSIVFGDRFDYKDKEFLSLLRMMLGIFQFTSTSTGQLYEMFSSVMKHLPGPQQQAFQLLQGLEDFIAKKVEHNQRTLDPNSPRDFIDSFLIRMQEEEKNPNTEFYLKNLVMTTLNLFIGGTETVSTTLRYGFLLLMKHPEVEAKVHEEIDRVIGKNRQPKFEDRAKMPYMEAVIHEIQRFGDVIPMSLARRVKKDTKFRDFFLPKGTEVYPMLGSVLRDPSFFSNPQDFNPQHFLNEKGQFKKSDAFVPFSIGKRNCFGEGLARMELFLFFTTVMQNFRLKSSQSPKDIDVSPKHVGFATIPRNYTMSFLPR
Outline: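 Recombinant human CYP2A6 expressed in insect cells, cell-free; fluorogenic substrate turnover read by fluorescence intensity 0.5 h after dosing. Primary screen 10 uM in duplicate, then concentration-response up to 20 uM; acetonitrile as negative control.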

[17] = target: human CYP1A1, CYP1A1 (gene 1543) (UniProt P04798); assay: NVS_ADME_hCYP1A1: NovaScreen (NVS) CYP450-related Enzyme Activity (ADME) Assay for human CYP1A1 (AID 2283100; active = hit-call score of the fitted dose curve at least 0.9, where 1 is the maximum)
Chain of human CYP1A1, CYP1A1 (gene 1543) (P04798 whole entry, looked up): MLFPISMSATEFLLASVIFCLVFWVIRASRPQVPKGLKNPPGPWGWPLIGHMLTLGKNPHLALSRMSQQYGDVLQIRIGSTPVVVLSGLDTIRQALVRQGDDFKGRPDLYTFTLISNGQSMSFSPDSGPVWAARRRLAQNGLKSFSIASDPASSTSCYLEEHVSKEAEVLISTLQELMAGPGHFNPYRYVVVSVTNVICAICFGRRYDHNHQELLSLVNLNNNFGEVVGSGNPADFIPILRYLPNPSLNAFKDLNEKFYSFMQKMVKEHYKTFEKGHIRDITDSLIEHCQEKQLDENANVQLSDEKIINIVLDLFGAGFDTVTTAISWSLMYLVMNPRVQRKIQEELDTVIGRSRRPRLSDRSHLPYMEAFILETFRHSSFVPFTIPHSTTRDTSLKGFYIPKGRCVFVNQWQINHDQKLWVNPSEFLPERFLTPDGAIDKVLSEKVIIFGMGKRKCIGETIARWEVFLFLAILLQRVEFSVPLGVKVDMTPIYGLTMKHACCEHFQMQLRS
Outline: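 Recombinant CYP1A1 with a fluorogenic substrate, cell-free, read 1 h after dosing; acetonitrile as negative control. Single-concentration screen at 10 uM in duplicate, then concentration-response up to 20 uM for chemicals meeting ~30% inhibition threshold.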

[18] = target: human CYP2B6, CYP2B6 (gene 1555) (UniProt P20813); assay: NVS_ADME_hCYP2B6: NovaScreen (NVS) CYP450-related Enzyme Activity (ADME) Assay for human CYP2B6 (AID 2283101; active = hit-call score of the fitted dose curve at least 0.9, where 1 is the maximum)
Chain of human CYP2B6, CYP2B6 (gene 1555) (P20813 whole entry, looked up): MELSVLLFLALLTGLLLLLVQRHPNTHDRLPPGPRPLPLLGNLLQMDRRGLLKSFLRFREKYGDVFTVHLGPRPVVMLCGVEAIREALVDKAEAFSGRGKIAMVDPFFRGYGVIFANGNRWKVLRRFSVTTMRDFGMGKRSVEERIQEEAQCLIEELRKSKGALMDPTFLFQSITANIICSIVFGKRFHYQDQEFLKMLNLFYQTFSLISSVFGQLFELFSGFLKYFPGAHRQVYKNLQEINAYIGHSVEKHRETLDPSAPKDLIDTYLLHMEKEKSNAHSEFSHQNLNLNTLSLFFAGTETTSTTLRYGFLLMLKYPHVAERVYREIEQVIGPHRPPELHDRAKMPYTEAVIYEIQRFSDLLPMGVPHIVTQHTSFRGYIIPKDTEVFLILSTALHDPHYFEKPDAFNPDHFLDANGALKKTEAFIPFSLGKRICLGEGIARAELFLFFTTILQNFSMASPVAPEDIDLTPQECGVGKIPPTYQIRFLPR
Outline: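 Compounds were first screened in duplicate at 10 uM against recombinant enzyme, with the fluorescent product measured after 1 hour. Active compounds were retested over a concentration series. Loss of fluorescence versus acetonitrile control was scored as reduced enzyme activity.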

[19] = read-out: Monokine induced gamma interferon (MIG), CXCL9 (gene 4283); assay: BSK_SAg_MIG: BioMAP Diversity Plus: SAg Assay for Monokine induced gamma interferon (MIG) Biomarker Activity (AID 2283092); conditions: primary human HUVEC with PBMC; actives raise or lower the signal
Outline: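 Values reflect bidirectional fitting of ELISA-measured MIG against DMSO vehicle, taken 24 h after dosing of a co-culture of human umbilical vein endothelial cells and peripheral blood mononuclear cells.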

Measured: AC50

Chain of E-selectin (Homo sapiens) (P16581 whole entry, looked up): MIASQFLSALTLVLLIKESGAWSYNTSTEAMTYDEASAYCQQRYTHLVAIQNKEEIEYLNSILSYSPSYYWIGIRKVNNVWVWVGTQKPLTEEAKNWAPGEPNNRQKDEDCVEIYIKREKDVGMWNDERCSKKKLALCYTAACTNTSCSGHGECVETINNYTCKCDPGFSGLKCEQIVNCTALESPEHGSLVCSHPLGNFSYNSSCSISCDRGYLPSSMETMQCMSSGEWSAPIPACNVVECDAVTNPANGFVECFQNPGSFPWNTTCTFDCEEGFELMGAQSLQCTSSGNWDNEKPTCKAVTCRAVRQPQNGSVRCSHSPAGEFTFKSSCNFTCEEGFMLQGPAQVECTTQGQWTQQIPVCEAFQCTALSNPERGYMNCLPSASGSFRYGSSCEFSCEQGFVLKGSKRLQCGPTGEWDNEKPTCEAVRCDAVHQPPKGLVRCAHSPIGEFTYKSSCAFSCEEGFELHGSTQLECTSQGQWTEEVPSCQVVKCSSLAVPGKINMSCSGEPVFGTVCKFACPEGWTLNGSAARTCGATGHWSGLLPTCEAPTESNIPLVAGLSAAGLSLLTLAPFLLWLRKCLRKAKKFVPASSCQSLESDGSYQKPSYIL
Chain of Tumor necrosis factor (Homo sapiens) (P01375 whole entry, looked up): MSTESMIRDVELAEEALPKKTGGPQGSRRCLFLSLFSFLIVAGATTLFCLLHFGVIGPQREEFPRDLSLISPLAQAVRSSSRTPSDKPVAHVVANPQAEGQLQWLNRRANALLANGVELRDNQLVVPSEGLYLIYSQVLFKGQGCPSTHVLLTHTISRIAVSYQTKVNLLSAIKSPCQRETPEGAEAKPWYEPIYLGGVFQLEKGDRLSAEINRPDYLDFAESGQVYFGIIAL

OC1CCCCC1
inactive: [1] | [2] | [3] | [4] | [5] | [6] | [7] | [8] | [9] | [10] | [11] | [12] | [13] | [14]

O=c1c(-c2ccc(O)cc2)coc2cc(O)ccc12
active: [1] 20 µM | [4] 26.5 µM | [5] 20 µM | [13] 20 µM
inactive: [3] | [15] | [6] | [7] | [8] | [9] | [10] | [11] | [12] | [14]

COCC(C)O (configuration not stated)
inactive: [1] | [2] | [3] | [4] | [5] | [6] | [7] | [8] | [9] | [10] | [11] | [12] | [13] | [14]

CC1=C(/C=C/C(C)=C/C=C/C(C)=C/C(=O)O)C(C)(C)CCC1
inactive: [1] | [4] | [9] | [11] | [12] | [14] | [16] | [18]
active: [2] 0.918 µM | [3] 4.31 µM | [5] 24.3 µM | [6] 21.9 µM | [7] 20.5 µM | [8] 8.54 µM | [10] 6.38 µM | [13] 27.5 µM | [17] 1.43 µM

CC#C[C@]1(O)CC[C@H]2[C@@H]3CCC4=CC(=O)CCC4=C3[C@@H](c3ccc(N(C)C)cc3)C[C@@]21C
active: [1] 31.5 µM | [3] 12.1 µM | [6] 36.6 µM | [7] 31.2 µM | [8] 31.9 µM | [9] 31.7 µM | [10] 33.4 µM | [13] 36.2 µM | [14] 31.7 µM
inactive: [2] | [4] | [11] | [12]

CCC(C)(C)C1CCC(O)CC1 (configuration not stated)
inactive: [1] | [2] | [3] | [4] | [5] | [6] | [7] | [8] | [9] | [10] | [19] | [11] | [12] | [13] | [14]

O=C(O)Cc1cc(I)c(Oc2cc(I)c(O)c(I)c2)c(I)c1
inactive: [3] | [4] | [11] | [14]
active: [1] 23.9 µM | [2] 15.1 µM | [5] 13.4 µM | [6] 21.3 µM | [7] 18.5 µM | [8] 15.3 µM | [9] 18.9 µM | [10] 16.2 µM | [19] 23.6 µM | [12] 13.4 µM | [13] 19.6 µM
